Reference: PubChem BioAssay AID686979 (National Center for Advancing Translational Sciences (NCATS), 2013)
In all, about 420,000 compounds went through this assay and about 50,000 (12%) were called active. Another 26% or so got no clear call; they are omitted. Shown is part of a subset that was picked to be rich in actives. Values without a mark were called inactive. Calls follow the shape of the dose curve; as a rule, active = well fitted inhibition curve with a large enough effect; inconclusive = small, poorly fitted or top-dose-only effect; inactive = flat fitted curve, though single readings scatter. Where a SMILES comes first, the peptide text is derived from it. Bridges are numbered along the chain shown (N, C = ends). [ ]: non-standard residue; d: D form. The star is where a group is joined. X4 = CC[C@H](C)CCCCC(=O)*; Dab = NCC[C@H](N)C(=O)O

test: qHTS for Inhibitors of human tyrosyl-DNA phosphodiesterase 1 (TDP1): qHTS in cells in presence of CPT; conditions: chicken DT40 Tdp1-/-;hTDP1 cells + 20 nM CPT, ATP luminescence, 48 h; series mostly up to 46.2 µM; activity change, negative = growth inhibition: at the top concentration; also: nearly all actives have a fitted effect of over 55% in size
Outline: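 Chicken DT40 Tdp1-/- cells complemented with human TDP1, 400 cells/well, exposed to compounds plus 20 nM camptothecin for at least 48 h at 37 C; viability read as ATP content by CellTiter-Glo luminescence.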
% is scaled to controls: 0 for no effect and ±100 for the full control effect; potency is read from the fitted curve at half-maximal effect.

SMILES | Potency | activity change, negative = growth inhibition
CCN(CC)CCN1C(=O)C2C(C(=O)Nc3ccc(Br)cc3)C3C=CC2(O3)C1C(=O)NC1CCCCC1 (stereo not given) | – | 3.58%
Cn1c(=O)cc(OCC(=O)N2CCN(c3ccccc3)CC2)c2ccccc21 | – | -1.4%
COc1ccc(S(=O)(=O)N2CCOCC2)cc1NC(=O)Cc1coc2cc(C)ccc12 | – | -12.2%
CCCCNC(=O)C1(O)c2ccccc2NC(=O)N1c1ccc(Cl)cc1 (stereo not given) | – | 14.6%
Cc1ccc(S(=O)(=O)N(C)C)cc1NC(=O)c1n[nH]c(=O)c2ccccc12 | 18.4 µM (active) | –
O=C(COC(=O)/C=C/c1cn(-c2ccccc2)nc1-c1cccnc1)Nc1ccc(Cl)cc1Cl | 9.2 µM (active) | –
CC[C@H](C)CCCCC(=O)N[C@@H](CCN)C(=O)N[C@H](C(=O)N[C@@H](CCN)C(=O)N[C@H]1CCNC(=O)[C@@H]([C@H](C)O)NC(=O)[C@H](CCN)NC(=O)[C@H](CCN)NC(=O)[C@H](CC(C)C)NC(=O)[C@@H](CC(C)C)NC(=O)[C@H](CCN)NC1=O)[C@@H](C)O (X4-[Dab]T[Dab][Dab][Dab][dL]L[Dab][Dab][dT]; lactam 4-C) | – | -18.2% [at 21.1 µM]
O=C(NCCCn1ccnc1)Nc1ccc(Cl)cc1Cl | – | -17.8%
O=c1[nH]c(=O)n(Cc2ccco2)c2c1C(C(F)(F)F)(C(F)(F)F)N=C(c1ccco1)N2 | – | -13.4%
Cc1ccc(C(C)NC(=O)Cn2nc(C)c([N+](=O)[O-])c2C)cc1 (stereo not given) | – | -9.96%
COc1ccccc1NC(=S)N1CCN(c2ccc(F)cc2)CC1 | – | -1.31%
CC(=O)NC(Cc1ccccc1)C(=O)NC1CCN(c2ncccc2[N+](=O)[O-])CC1 (stereo not given) | – | 5.47%
Cc1ccc(N2CCN(C3=NC(=O)/C(=C\c4cccs4)S3)CC2)cc1 | – | -11.5%
CCCOc1ccc(/C(O)=C2/C(=O)C(=O)N(CCN(C)C)C2c2ccc(OC)c(OC)c2)cc1 (stereo not given) | – | -7.9%
CCN(CC)S(=O)(=O)c1ccc2c(c1)c(=O)c(C(=O)N1CCN(c3cccc(Cl)c3)CC1)cn2C | – | -62.1%
O=C(NNC(=O)c1cccc(S(=O)(=O)Nc2ccc(Cl)cc2)c1)c1ccc(=O)[nH]c1 | – | -6.95%
Cc1cc(C)n(CCNCc2c(C(=O)N3C[C@@H](C)O[C@@H](C)C3)nc3ccc(Cl)cn23)n1 | – | 7.87%
O=C(OCc1ccc([N+](=O)[O-])cc1)c1ccccn1 | – | 7.01%
CCCCN(C(=O)c1cccc(N2C(=O)c3ccccc3C2=O)c1)c1c(N)n(CCCC)c(=O)[nH]c1=O | – | -0.716%
COc1ccc(N2CCN(CCNC(=O)Nc3cc(Cl)ccc3Cl)CC2)cc1 | – | -7.44%
OCCn1c(-c2ccccc2)csc1=Nc1ccccc1 | 25.9 µM (active) | –
Cc1ccc(C(=O)OCC(=O)N2CCCCCC2)cc1S(=O)(=O)N1CCOCC1 | – | -5.9%

SMILES | Potency | activity change, negative = growth inhibition
CC/C(C)=N/Nc1nc2sc3c(c2c(=O)[nH]1)CC(C)(C)OC3 | – | 1.97%
Cc1ccc(NC(=O)CN(C)Cc2ccc(F)cc2)c([N+](=O)[O-])c1 | – | -19.4%
O=C(O)CC(SCC(=O)Nc1ccc(Br)cc1)C(=O)O (stereo not given) | – | 15%
CC(C)n1cnc2c(NCc3ccccc3)cc(OCC3CCN(C)CC3)cc21 | 20.6 µM (active) | –
CCNc1nc(NC(C)C)nc(OCCOC(=O)c2ccccc2)n1 | – | -18.3%
CCOC(=O)C1=C(c2ccccc2)NC(=S)NC1c1ccc(Cl)cc1 (stereo not given) | – | -21.5%
c1ccc(C2CNCc3c2ccc2ccccc32)cc1 (stereo not given) | 14.6 µM (active) | –
O=C(Nc1nccs1)C1CCN(S(=O)(=O)c2ccc(Cl)c(C(F)(F)F)c2)CC1 | – | -10.5%
Cc1ccc(C(=O)Nc2ccccc2F)cc1S(=O)(=O)N1CCOCC1 | – | -22.7%
Cc1cn(C)c(CC(=O)NCc2ccc(Cl)cc2)c1C(=O)O | – | 2.47%
COc1ccccc1NC(=O)C1CCN(C(=O)c2ccc(C(C)(C)C)cc2)CC1 | 23.1 µM (active) | –
NS(=O)(=O)c1ccc2nc(NC(=O)C3=COCCO3)sc2c1 | – | 7.48%
Cc1cc(Br)ccc1NC(=O)c1sc2ncn(CC(=O)N3CCN(c4ccccn4)CC3)c(=O)c2c1C | – | -23.7%
COc1cc(OC)cc(C(=O)NCCc2csc3nc(-c4ccccc4F)nn23)c1 | – | -21.4%
CCn1c(NCCc2ccc(OC)c(OC)c2)nc2c1c(=O)n(C)c(=O)n2C | 9.2 µM (active) | –
O=C(Nc1ccccn1)C1CCN(S(=O)(=O)c2ccc3c(c2)OCCO3)CC1 | – | -7.52%
S=C(NNC(=S)NC1CC2C=CC1C2)NC1CC2C=CC1C2 (stereo not given) | – | -3.95%
COc1cccc(OC)c1C(=O)NC(=S)Nc1ccc(N2CCOCC2)c(Cl)c1 | – | -25.4%
CN(C)NC(=O)c1csnc1-c1c(Cl)cccc1Cl | – | 6.02%
COc1cccc(CNn2cn[nH]c2=S)c1OCc1ccccc1 | – | 8.15%
COc1ccc(CN2CCOc3c(cc(-c4ncc(C(F)(F)F)cc4Cl)cc3OCC3CCCO3)C2)c(O)c1 (stereo not given) | – | -9.5%
CCOC(=O)CN1C(=O)C(=O)c2cc(C)ccc21 | 8.2 µM (active) | –

SMILES | Potency | activity change, negative = growth inhibition
CCCNC(=O)C(CC)n1nc(CC)n2c(cc3oc(C)cc32)c1=O (stereo not given) | 25.9 µM (active) | –
Oc1ccc(N=Cc2c(O)ccc3ccccc23)cc1 | – | -23.8%
Cc1ccccc1N1CC(C(=O)Nc2ccc(S(=O)(=O)N3CCCC3)cc2)CC1=O (stereo not given) | – | -23.3%
CNc1ccc(-c2nc(-c3ccccc3C)no2)cc1[N+](=O)[O-] | – | -4.91%
CCN(CC)c1ccc(NC(=O)CN2CCN(CC(=O)Nc3ccc(Cl)cc3)CC2)cc1 | 23.1 µM (active) | –
C#CCNc1ccc(C(=O)OCC)cc1 | – | 1.67%
Cc1ccc(C(CNC(=O)Nc2ccccc2)N2CCN(C)CC2)cc1 (stereo not given) | – | -7.62%
COc1cc(/C=C/CNC[C@H]2O[C@@H](n3cnc(C(N)=O)n3)[C@H](O)[C@@H]2O)ccc1O | – | -10.3%
COc1cccc(OC)c1C(=O)NC(=S)NCc1ccco1 | inactive | –
CC(CN1CCOCC1)OC(=O)c1ccc(Cl)cc1Cl (stereo not given) | – | 5.64%
O=C(Nc1ccccc1Cl)c1ccc2nsnc2c1 | – | 5.44%
COc1ccc(CCNc2nc3c(-c4cccc(F)c4)nnn3c3ccccc23)cc1OC | – | -2.75%
CC(C)OCCCn1c(SCC(=O)c2ccccc2)nc2c(sc3ccccc32)c1=O | – | 6.91%
COC(=O)c1ccc(COC(=O)CNC(=O)c2cccc(OC)c2)o1 | – | 1.46%
COC(=O)c1ccc(CNC(=O)C2CCC(=O)N(Cc3cccc(F)c3)C2)cc1 (stereo not given) | – | 1.7%
O=C(Nc1cc(S(=O)(=O)N2CCOCC2)ccc1OCC(F)(F)F)c1ccc(N2CCCC2=O)cc1 | – | -16%
O=S(=O)(NCCc1ccccn1)c1cc(Cl)cc(Cl)c1O | – | 0.802%
Cc1ccc(Cl)cc1NC(=O)NC1COc2ccccc2C1 (stereo not given) | – | -8.08%
CC(C)CCN1CCN=C1N(C)C | – | 0.633%
CC(C)C(NC(=O)c1c(F)cccc1F)C(=O)NNC(=O)c1ccccc1 (stereo not given) | – | 16.2%
Cc1ccccc1Nc1nn2c(=O)c3ccc(C(=O)NCCc4ccc(Cl)cc4)cc3nc2s1 | 5.8 µM (active) | –
